Values without a mark were called inactive. No rule for the calls is given here.

In the assay the test system is Aerobactin synthetase IucA (Klebsiella pneumoniae hvKP1). The experiment in a line: IucA enzyme inhibition, primary screen, biochemical, Spectrum library (AID 1346200).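 Also: 100% = wells without compound and 0% = wells lacking enzyme.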 The following applies: malachite green pyrophosphate, A620, at 8 µM, active compounds read low.
For `CC1(C)O[C@@H]2CC3C4C[C@H](F)C5=CC(=O)CC[C@]5(C)C4[C@@H](O)C[C@]3(C)[C@]2(C(=O)CO)O1` (stereo not given in full), the activity remaining was 118%.

`N[C@@H](CCC(=O)N[C@@H](CS)C(=O)NCC(=O)O)C(=O)O`: the activity remaining is 101%.

Take `CC(=O)O[C@H]1C[C@@H](OC(C)=O)C(C)(C)C2CC(=O)[C@]3(C)C(CC[C@@]4(C)[C@H](C(=O)O)OC(=O)C5OC543)[C@]21C` (stereo not given in full): the activity remaining was 122%.

On to `COC(=O)C(C)c1ccc(C(=O)c2cccs2)cc1` (stereo not given), for which the activity remaining is 103%.

For the compound `Nc1nc2c(c(=O)[nH]1)NC(CNc1ccc(C(=O)N[C@H](CCC(=O)O)C(=O)O)cc1)=CN2`, the activity remaining is 102%.

For `CN(C)C(=O)Nc1ccc(Cl)c(Cl)c1`, the activity remaining is 109%.

`CC(C)=CCc1c2c(c3occ(-c4ccc(O)c(O)c4)c(=O)c3c1O)C=CC(C)(C)O2`: the activity remaining was 120%.

In the case of `CCn1cc(C(=O)O)c(=O)c2cc(F)c(N3CCNCC3)cc21`, the activity remaining is 115%.

Regarding `COC(=O)c1c(OC)cc2c(c1C)Oc1c(Cl)c(OC(C)=O)c(Cl)c(C)c1C(=O)O2`, the activity remaining was 98.6%.

On to `CCCCC(CC)CN=C(N)NC(N)=NCCCCCCN=C(N)NC(N)=NCC(CC)CCCC` (stereo not given), for which the activity remaining is 98.4%.

As for `C=C1C(=O)O[C@@H]2C3OC3(C)CC/C=C(\C)CC[C@@H]12` (stereo not given in full), the activity remaining was 105%.

`COc1ccc2c(c1)OC/C(=C/c1ccc(OC)c(OC)c1)C2=O`: the activity remaining is 123%.

In the case of `Nc1ccn(C2O[C@H](CO)[C@@H](O)[C@H]2O)c(=O)n1` (stereo not given in full), the activity remaining is 101%.

For the compound `CC(=O)Nc1ccc(O)cc1`, the activity remaining was 90%.

For `O=C(N[C@@H](CO)[C@H](O)c1ccc([N+](=O)[O-])cc1)C(Cl)Cl`, the activity remaining was 114%.

With `CC(=O)Oc1c2c(c3c(c1CC=C(C)C)O[C@]14C(=C[C@@H]5CC1C(C)(C)OC4(C/C=C(\C)C(=O)O)C5=O)C3=O)OC(C)(CCC=C(C)C)C=C2` (stereo not given in full), the activity remaining was 112%.

Regarding `CC(C)=CCCC1(C)C=Cc2c(O)c3c(c(CC=C(C)C)c2O1)OC12C(=CCCC1C(C)(C)O[C@@]2(C/C=C(\C)C(=O)O)C(=O)O)C3=O` (stereo not given in full), the activity remaining was 116%.

As to `COc1c(O)cc(O)cc1O`, the activity remaining was 116%.

Take `CC(C)[C@H](N)C(=O)OCCOCn1cnc2c(=O)[nH]c(N)nc21`: the activity remaining was 122%.

For the compound `COc1ccc(C(=O)CC(=O)c2ccc(C(C)(C)C)cc2)cc1`, the activity remaining was 104%.

With `CC(=O)O[C@H]1[C@@H]2[C@@H](OC(=O)Cc3ccccc3)[C@@H](C)C[C@]2(OC(C)=O)C(=O)/C(C)=C/[C@H]2[C@H](CC[C@@]13CO3)C2(C)C`, the activity remaining was 103%.

Take `CCCCCC1C(=O)CCC1CC(=O)OC` (stereo not given): the activity remaining is 118%.

For the compound `O=C1O[C@@H](CO)[C@H](O)[C@@H](O)[C@@H]1O`, the activity remaining was 113%.

For `CC1(C)CC[C@]2(C(=O)O)CC[C@]3(C)C(=CCC4[C@@]5(C)CC[C@H](O)C(C)(C)C5[C@H](O)C[C@]43C)C2C1` (stereo not given in full), the activity remaining is 76.1%.

For `Cc1cc2cc3c(C)cc(=O)oc3c(C)c2o1`, the activity remaining was 117%.

As to `COc1ccc([C@@H]2CC(=O)c3c(O)cc(O)cc3O2)cc1O`, the activity remaining was 115%.

With `COC(=O)C[C@H]1C2(C)CC34OC5(C)O[C@@]6([C@H](OC)C(OC(=O)C(C)C)[C@]7(C)C(/C(=C(/OC)C(C)C)C(=O)O[C@H]7c7ccoc7)[C@@]6(O5)[C@H](OC)[C@@]3(OC)C2OC(C)=O)[C@]14C` (stereo not given in full), the activity remaining was 119%.

On to `COC(=O)Nc1nc2ccc(C(=O)c3ccccc3)cc2[nH]1`, for which the activity remaining is 104%.

For `CCc1ccc(CCOc2ccc(CC3SC(=O)NC3=O)cc2)nc1` (stereo not given), the activity remaining is 120%.

Turning to `C=C[C@@](C)(O)CCC1C(=C)C[C@H](O)C2C(C)(C)CCCC12C` (stereo not given in full), the activity remaining was 123%.

Regarding `C[C@@H]1CC[C@@]2(OC1)OC1CC3C4CC=C5C[C@@H](O)CC[C@]5(C)C4CC[C@]3(C)C1[C@@H]2C` (stereo not given in full), the activity remaining was 104%.

`CCC[C@@H]1C[C@@H](C(=O)N[C@H]([C@H]2O[C@H](SC)[C@H](O)[C@@H](O)[C@H]2O)[C@H](C)O)N(C)C1`: the activity remaining was 111%.

With `COC(=O)C(O)c1ccccc1` (stereo not given), the activity remaining is 108%.

Take `CC(C(=O)O)[C@H]1CCC2C3CC=C4C[C@@H](O)CC[C@]4(C)C3CC[C@@]21C` (stereo not given in full): the activity remaining is 98.4%.

Turning to `COc1ccc(/C=C/C(=O)c2cc(O)ccc2O)cc1`, the activity remaining was 87.4%.

With `CN(C)CC[C@H](c1ccc(Cl)cc1)c1ccccn1`, the activity remaining is 90.6%.

For the compound `COc1ccc(-c2coc3c(OC)c(OC)cc(O)c3c2=O)cc1`, the activity remaining is 105%.

Turning to `O=c1[nH]c(=O)n(C2C[C@@H](O)[C@@H](CO)O2)cc1F` (stereo not given in full), the activity remaining is 120%.

For `CCn1cc(C(=O)O)c(=O)c2cnc(N3CCCC3)nc21`, the activity remaining was 105%.

Regarding `CCOC(=O)C(C)(N)Cc1ccc(O)c(O)c1` (stereo not given), the activity remaining is 105%.

The record behind these values is PubChem BioAssay.
